Several values for one entry are separate records, joined by “and”; a condition that tells them apart may be missing. Identical values can stand only once. Out of some 290,000 compounds screened, about 4,200 (1.4%) were called active.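 The calls were made as follows: active = binding response more than 3 SD above or below the average of its plate-row segment, actives on both sides; inconclusive = wells at one plate position flagged as instrument error; inactive = the rest.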 The list comes from a sample in which actives are over-represented; it also holds similar structures and randomly drawn compounds. Some structures have more than one record in an assay (separate samples or runs), and their calls can disagree.

Chain of Mitogen-activated protein kinase kinase kinase 3 (Homo sapiens) (Q99759 whole entry, looked up): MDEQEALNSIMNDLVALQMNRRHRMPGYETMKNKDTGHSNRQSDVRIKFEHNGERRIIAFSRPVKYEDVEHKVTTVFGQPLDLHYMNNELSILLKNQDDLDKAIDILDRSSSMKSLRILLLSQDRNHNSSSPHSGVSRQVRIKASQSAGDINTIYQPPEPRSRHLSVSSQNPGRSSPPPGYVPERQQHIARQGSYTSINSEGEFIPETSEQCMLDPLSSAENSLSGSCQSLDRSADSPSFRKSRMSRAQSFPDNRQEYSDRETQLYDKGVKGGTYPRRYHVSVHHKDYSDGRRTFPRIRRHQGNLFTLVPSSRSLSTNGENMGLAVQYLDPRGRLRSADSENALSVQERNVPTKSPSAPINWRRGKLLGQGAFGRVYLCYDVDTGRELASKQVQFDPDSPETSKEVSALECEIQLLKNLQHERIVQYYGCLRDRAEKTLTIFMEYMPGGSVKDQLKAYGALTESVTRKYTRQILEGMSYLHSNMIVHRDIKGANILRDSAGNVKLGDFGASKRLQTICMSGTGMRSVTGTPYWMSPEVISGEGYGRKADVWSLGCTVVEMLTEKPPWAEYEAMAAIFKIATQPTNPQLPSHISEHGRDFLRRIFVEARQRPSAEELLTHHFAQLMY

The assay addresses Mitogen-activated protein kinase kinase kinase 3 (Homo sapiens) (UniProt Q99759). Kind of assay: compounds raising or lowering MEK5 association with MEKK3 PB1 – biochemical, wildtype MEKK3, multiplex bead flow cytometry, Alexa488-MEK5, primary screen (AID 1529).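 Also: Alexa488 bead fluorescence after subtracting the streptavidin-only scavenger bead signal.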 Particulars: bead-based flow cytometry, Alexa488-MEK5 binding to MEKK3; at 10 µM; actives lie on both sides; 0 = blocked by unlabeled MEK5, 100 = vehicle. (In general: In flow cytometry, cells or beads pass a laser one at a time.)
`COc1ccc(C(=O)NCc2nnc(SCC(=O)NC3=NCCS3)n2C)cc1`: the binding response (% of control) was 71% [inhibitor] (active). As for `Cc1ccc2oc(C(=O)N3CCN(C)C[C@@H]3C(C)C)c(C)c2c1`, the figure is 102% (inactive).

With `CC(O)c1cccc(NC(=O)Cc2cccc3ccccc23)c1` (centres undefined), the binding response (% of control) was 102% (inactive). As for `O=C(CCN1C(=O)[C@@H]2Cc3ccccc3CN2C1=O)NCCc1ccccc1`, the figure is 99% (inactive); as for `Cc1cccc(CSc2nnc(C)c(=O)n2N)c1`, 128% (active); as for `CCOc1ccc(NC(=O)C/C(C)=N/NC(=O)Cc2cccs2)cc1`, 99% (inactive).

On to `Cc1ccc(CN(C)Cc2cc(=O)oc3cc(C)c(Cl)cc23)cc1`, for which the binding response (% of control) was 109% (inactive).

Consider `CCOC(=O)N1CCN(C(=O)CNC(=O)Cc2ccc(Cl)cc2)CC1`, for which the binding response (% of control) was 99% (inactive). As for `O=C(Cn1cc(C(=O)C2CC2)c2ccccc21)Nc1ccccc1Cl`, the figure is 99% (inactive); as for `NC(=O)COC(=O)c1ccc2c(c1)C(=O)N(Cc1ccco1)C2=O`, 99% (inactive); as for `CC1=NN(C(=O)CCCc2ccccc2)C(O)(C(F)(F)F)C1` (centres undefined), 108% (inactive). For `Cc1[nH]c2ccccc2c1C(=O)COC(=O)c1c(-c2ccccc2)noc1C` the value was 108% (inactive).

For the molecule `N#C/C(=C/c1ccc(N2CCOCC2)o1)C(=O)N1CCOCC1`, the binding response (% of control) is 94% (inactive). As for `COCCNC(=O)CCCn1c(=O)c2ccccc2n(Cc2cccc([N+](=O)[O-])c2)c1=O`, the figure is 101% (inactive); as for `O=C(Nc1ccc(S(=O)(=O)N2CCCCCC2)cc1)c1c(F)cccc1F`, 101% (inactive). Consider `Cc1ccc(C(=O)NC(=S)Nc2ccc3[nH]c(=O)[nH]c3c2)cc1C`, for which the binding response (% of control) was 145% (active).

In the case of `CCN(CC)CCOCCOc1ccc(Cl)c2ccccc12`, the binding response (% of control) is 3% [inhibitor] (active).

`C=CCOc1cccc(C2NC(=O)c3ccccc3O2)c1` (centres undefined): the binding response (% of control) was 91% (inactive). For `C#CC(C)(C)NC(=O)c1cnc(-c2ccccc2)nc1-c1ccccc1` the value was 105% (inactive); for `Cc1ccccc1N1CCN(C2CCCN(C(=O)c3ocnc3C)C2)CC1` (centres undefined), 106% (inactive). For `COc1ccc(Cl)cc1NC(=O)C(C)N1CCc2ccccc21` (centres undefined) the value was 100% (inactive); for `COc1cccc(OCC(=O)NNC(=O)c2cnccn2)c1`, 2% [inhibitor] (active); for `O=C(c1cccs1)N(C(=O)c1cccs1)c1ccccn1`, 94% (inactive).

As for `Cc1onc(-c2ccccc2Cl)c1C(=O)NCCn1ccc2ccccc21`, the binding response (% of control) is 98% (inactive). As for `COc1ccc(CCNC(=O)CSCc2ccc(Br)cc2)cc1OC`, the figure is 104% (inactive); as for `CCc1noc(C)c1C(=O)N1CCCC(N2CCN(c3ccc(F)cc3)CC2)C1` (centres undefined), 91% (inactive). As for `O=C(Nc1ccccc1N1CCN(C(=O)c2ccccc2)CC1)c1ccco1`, the binding response (% of control) is 100% (inactive). On to `CC(C)[C@H](NC(=O)N1CCn2c1nc1ccccc12)C(=O)NCCc1ccccc1`, for which the binding response (% of control) is 100% (inactive). As for `COC(=O)c1cc(NC(=O)c2cccnc2)ccc1N1CCOCC1`, the figure is 102% (inactive). For `Cc1nn(-c2ccccc2)c(Cl)c1C(=O)Nc1ccccc1` the value was 98% (inactive); for `C=CCn1c(P(C)(=O)O)nc2ccccc21`, 138% (active) and 103% (inactive); for `CC(=O)Cn1cnc2c(cnn2-c2ccccc2)c1=O`, 102% (inactive). As for `CC(C)(C)NC(=O)Cn1cnc2cc([N+](=O)[O-])ccc2c1=O`, the binding response (% of control) was 95% (inactive). As for `COc1ccc(S(=O)(=O)N(C)CC(=O)N2CCCC2)cc1`, the figure is 101% (inactive); as for `Cc1noc(C)c1C(=O)OCC(=O)/C=C1\N(C)c2ccccc2C1(C)C`, 100% (inactive); as for `Cc1ccc(C(=O)N/C(=C/c2ccco2)C(=O)NCCc2c[nH]c3ccccc23)cc1C`, 73% [inhibitor] (active). With `Cc1[nH][nH]c(=O)c1C(c1ccc(-c2ccc(Cl)cc2)o1)c1c(C)[nH][nH]c1=O`, the binding response (% of control) is 95% (inactive).

Turning to `CCNC(=O)Nc1ccc(S(=O)(=O)Nc2cnc(C)nc2C)cc1`, the binding response (% of control) is 101% (inactive). On to `Cc1cccc(NC(=O)Nc2ccc(OCc3ccccc3)cc2)n1`, for which the binding response (% of control) was 99% (inactive). For `O=C(NCC1CC1)c1onc(CSc2ccccc2)c1C(=O)NCC1CC1` the value was 97% (inactive). As for `CCOc1ccc(CN2CCN(Cc3c[nH]c4ccccc34)CC2)cc1`, the figure is 99% (inactive).

Regarding `Cc1c(CN2CC[C@@H](N3CCN(c4ccccn4)CC3)[C@H](O)C2)[nH]c2ccc(F)cc12`, the binding response (% of control) was 104% (inactive). As for `O=c1cc(N2CCCCC2)c(-c2ccccc2)nn1Cc1cccc(F)c1`, the figure is 157% (active); as for `CN(CCC1CCOCC1)Cc1cn[nH]c1-c1ccc(-c2ccccc2)cc1`, 109% (inactive).

For `COc1ccc(NC(=O)NNC(=O)COc2cc(C)c(Cl)c(C)c2)c(OC)c1`, the binding response (% of control) is 105% (inactive). For `CCOC(=O)c1c(-c2ccccc2)oc2cc(Br)c(O)c(C=O)c12` the value was 98% (inactive); for `Cc1nn(-c2ccccc2)c(C)c1NC(=O)CCl`, 138% (active). For `Cc1ccc(O)c(/C=N/NC(=O)COc2ccc3c(C)cc(=O)oc3c2)c1` the value was 99% (inactive); for `COc1ccc(CN(C)C(=O)Cc2ccsc2)c(OC)c1OC`, 103% (inactive). For `COc1ccccc1N1CCN(CCCCOc2ccc(F)cc2)CC1`, the binding response (% of control) is 124% (active).

Take `COc1ccc(C(=O)COC(=O)CNC(=O)c2cccs2)cc1Br`: the binding response (% of control) is 99% (inactive). `C#CCOCCOCCOCCNc1nc(N2CCN(C(=O)C([C@@H](C)CC)n3cc(C(N)COC(=O)C(F)(F)F)nn3)CC2)nc(N2CCN(C(=O)[C@H](Cc3ccc(O)cc3)n3cc(C(N)[C@H](C)CC)nn3)CC2)n1` (some centres undefined): the binding response (% of control) is 104% (inactive).

`CO/N=C(\N)c1ccc([N+](=O)[O-])cc1`: the binding response (% of control) was 98% (inactive).

Regarding `CCC(=O)N1c2ccccc2NC2=C(C(=O)CCC2)C1c1ccco1` (centres undefined), the binding response (% of control) is 94% (inactive).

Consider `O=C(Nc1cccc(NC(=O)c2cccc(F)c2)c1)c1ccccc1`, for which the binding response (% of control) is 101% (inactive).

`COc1cccc(NC(=S)NCCCN2CCOCC2)c1`: the binding response (% of control) was 140% (active).

Consider `COc1ccccc1/C=C1\SC(=O)N(CCC(=O)N(C)C2CCS(=O)(=O)C2)C1=O` (centres undefined), for which the binding response (% of control) was 98% (inactive).

As to `CC1CN(CC(=O)NC(C)c2ccccc2)CC(C)O1` (centres undefined), the binding response (% of control) was 101% (inactive).

As for `O=C(Nc1ccc(Cl)cc1)Nc1ccc(C(=O)N2CCOCC2)cc1`, the binding response (% of control) is 103% (inactive). As for `O=C(Cn1cc(/C=N/NC(=O)c2cccc(C(F)(F)F)c2)c2ccccc21)Nc1ccc(F)cc1`, the figure is 103% (inactive). For `N=C1/C(=C/c2cccn2-c2cccc([N+](=O)[O-])c2)C(=O)N=C2SC=CN12` the value was 135% (active). In the case of `COc1ccccc1Nc1ncc(C(C)=O)c(C)n1`, the binding response (% of control) is 104% (inactive). As for `Cc1ccc(NC(=O)CSc2nn3c(=O)c(C)nnc3s2)cc1Cl`, the figure is 88% (inactive); as for `Cc1cc(C(=O)OCC(=O)N2c3ccccc3NC(=O)C2(C)C)c(C)n1-c1ccccc1`, 130% (active).
